Assay outcomes from PubChem.
Rows were chosen to be rich in hits. Some 5.2% of all compounds tested hit in one or more screens of this group.
IDH1 R132H inh: inhibitors of human mutant IDH1 R132H; IDH1-R132H enzyme, NADPH consumption, diaphorase/resazurin fluorescence; Potency, µM (doses to about 76.6 µM), usual class: inhibitors; AID 602179; 390,000 tested, 0.093% active; further: nearly all actives have a fitted effect of over 65% in size
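IDH1-R132H (0.5 ug/mL dispensed) in pH 7.5 Tris buffer was preincubated 30 min with compound, then given a substrate mix of 0.016 mM NADPH and 2 mM alpha-KG for 80 min at room temperature; remaining NADPH was read by diaphorase/resazurin fluorescence.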
VDR inhibitor: blocks the human vitamin D receptor; P11473; VDR-SRC2-3 peptide fluorescence polarization, 2 h; Potency, µM, actives largely listed as inhibitors; 400,000 tested, 0.93% active; AID 504847
Target sequence (P11473 whole entry, looked up): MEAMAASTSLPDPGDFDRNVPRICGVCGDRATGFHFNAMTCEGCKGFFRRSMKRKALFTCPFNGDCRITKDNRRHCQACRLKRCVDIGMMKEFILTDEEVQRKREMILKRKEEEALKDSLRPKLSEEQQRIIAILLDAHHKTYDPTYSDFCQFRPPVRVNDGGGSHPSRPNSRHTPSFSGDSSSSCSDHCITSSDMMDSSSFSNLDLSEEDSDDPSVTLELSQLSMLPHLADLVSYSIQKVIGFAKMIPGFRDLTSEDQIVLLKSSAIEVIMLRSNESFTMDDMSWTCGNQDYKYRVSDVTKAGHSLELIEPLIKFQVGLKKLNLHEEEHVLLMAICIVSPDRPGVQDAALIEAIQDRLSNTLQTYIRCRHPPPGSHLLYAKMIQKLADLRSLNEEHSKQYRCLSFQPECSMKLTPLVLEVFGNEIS
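Reagent solutions, kept cold and dark, are dispensed first; compounds are then pinned in at 23 nl, plates briefly spun, and incubated 2 h at ambient temperature. Inhibition of VDR–SRC2-3 peptide binding is read by fluorescence polarization.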
Sfp PPTase inh: Sfp phosphopantetheinyl transferase inhibition; Potency, µM, hits mostly inhibitors; AID 1490; 310,000 tested, 3.5% active; Biochemical Sfp PPTase activity, qHTS; Q9F4F7;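 further: the enzyme is Sfp with the accession as filed and its product quenches rhodamine fluorescence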
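Step 1, compound plus 15 nM Sfp-PPTase, 15 min, room temperature. Step 2, add rhodamine-CoA (5 uM) and BHQ-2-YbbR (12.5 uM). Step 3, read 525/598 nm fluorescence at 0 and 30 min.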
TrxR1 substrate: substrates of rat thioredoxin reductase 1. O89049. purified TrxR1 substrate turnover, NADPH consumption readout. Potency, µM (top dose mostly 114 µM). 390,000 tested, 0.01% active. AID 588456; further: nearly all actives have a fitted effect of over 50% in size
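Rat TrxR1, dispensed at 90 nM, was prereduced with 400 uM NADPH (final) for 5 min at ~22 deg C, then incubated with compound 15 min before 400 uM selenite. A first-read NADPH fluorescence drop versus no-compound background flagged substrates.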
PLK1 PBD block: PLK1 (human) polo-box domain binding inhibition; AID 720504; Plk1 PBD binding of FITC phosphopeptide, fluorescence polarization; 360,000 tested, 2.8% active; Potency, µM, actives largely listed as inhibitors; further: series mostly up to about 57 µM; nearly all actives have a fitted effect of over 65% in size
rTrxR1 inhibitor: rat TrxR1 inhibition; O89049; Potency, µM (doses to about 114 µM), hits mostly inhibitors; recombinant rTrxR1, NADPH fluorescence consumption, selenite substrate; 390,000 tested, 1% active; further: nearly all actives have a fitted effect of over 65% in size
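Rat TrxR1 (90 nM in the dispensed reagent) was pre-reduced with 400 uM NADPH for 5 min at room temperature, then incubated with compound for 15 min. After 400 uM selenite was added, NADPH fluorescence (Ex 340/Em 450 nm) was followed for 8 min.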
TbPYK inh: Trypanosoma brucei pyruvate kinase inhibition, cherry-pick confirmation | AID 720569 | Potency, µM (series often up to 76.9 µM), most hits filed as inhibitors | shares compounds with PLK1 PBD block | 890 tested, 67% active | recombinant TbPYK, Kinase-Glo ATP luminescence; further: nearly all actives have a fitted effect of over 70% in size
TbPYK orthogonal: orthogonal confirmation of Trypanosoma brucei pyruvate kinase inhibitors; shares compounds with PLK1 PBD block; recombinant TbPYK, ADP-Glo luminescence, 60 min; Potency, µM (top dose mostly 76.9 µM), hits mostly inhibitors; 890 tested, 62% active; AID 720584; further: nearly all actives have a fitted effect of over 75% in size
Each line names hits and unclear results; the compound was inactive in the other large screens (follow-up assays come after a bar, where shown). The call rests on the fitted dose curve; in most records, active means well fitted curve in the direction sought with a large enough effect; inconclusive means small, poorly fitted or top-dose-only effect, or another doubt; inactive means no such curve, though single readings can be large; an effect the other way counts as inactive or inconclusive.

O=C(O)c1cc2ccccc2c2c1C(=O)c1ccccc1-2	none (no result: VDR inhibitor, Sfp PPTase inh, TrxR1 substrate, rTrxR1 inhibitor)
CCNc1nc(NC(C)C)nc(-c2ccncc2)n1	none (no result: IDH1 R132H inh, VDR inhibitor, Sfp PPTase inh, TrxR1 substrate, rTrxR1 inhibitor)
CC(C)=C1Cc2ccccc2C1=O	none
CCCc1cc(=O)oc2cc(C)cc(OC(=O)c3ccco3)c12	none | TbPYK inh inactive | TbPYK orthogonal inactive
O=C(NCCC(=O)N(Cc1ccco1)Cc1cccs1)c1ccc(Br)cc1	none (no result: Sfp PPTase inh)
O=C(N/N=C/c1ccc(N2CCOCC2)o1)c1cccc([N+](=O)[O-])c1	VDR inhibitor inconclusive, Sfp PPTase inh 1.1µM, PLK1 PBD block inconclusive, rTrxR1 inhibitor 3.2µM | TbPYK inh inconclusive | TbPYK orthogonal 32µM
O=C1C2C(C(=O)N1/N=C/c1ccc(N3CCCCC3)o1)C1C=CC2C12CC2 (stereo not drawn)	VDR inhibitor 89µM, Sfp PPTase inh 1µM, rTrxR1 inhibitor 25µM | TbPYK inh 28µM | TbPYK orthogonal 32µM
Cc1ccccc1COc1ccc(/C=C(\C#N)C(N)=O)cc1	none
COc1ccccc1-n1c(=S)[nH]c2c(sc(=S)n2-c2ccccc2)c1=O	none | TbPYK inh 32µM | TbPYK orthogonal 18µM
Cn1c(=O)[nH]c(=O)c2c1nc(SCC(=O)O)n2Cc1ccccc1	none | TbPYK inh inconclusive | TbPYK orthogonal inconclusive
O=[N+]([O-])c1cccc(/C=N/Nc2ccccn2)c1	none
CCCCOc1ccc(NC(=O)CCSc2nccn2C)cc1	none | TbPYK inh 2µM | TbPYK orthogonal 2.2µM
CC(=O)c1c(C)oc2ccc(N(C(=O)Oc3ccccc3)S(=O)(=O)c3ccc(Cl)cc3)cc12	none (no result: Sfp PPTase inh, PLK1 PBD block)
O=C(Nc1ccccc1)c1ccc2c(O)c(S(=O)(=O)c3ccc(Cl)cc3)c(=O)[nH]c2c1	none (no result: Sfp PPTase inh, PLK1 PBD block)
O=C1C=CC(=O)N1c1ccc(-c2nc3ccccc3o2)cc1	PLK1 PBD block 8.44µM (no result: VDR inhibitor, Sfp PPTase inh, TrxR1 substrate, rTrxR1 inhibitor) | TbPYK inh inactive | TbPYK orthogonal 11.2µM
CCc1ccc(S(=O)(=O)N(C(=O)Oc2ccccc2)c2ccc3oc(C)c(C(=O)OC)c3c2)cc1	none (no result: Sfp PPTase inh, PLK1 PBD block)
O=C1CSC(=S)N1N=Cc1ccccc1O	VDR inhibitor inconclusive, PLK1 PBD block 13µM (no result: Sfp PPTase inh) | TbPYK inh 13µM | TbPYK orthogonal 13µM
CCCN1C(=O)S/C(=C\c2ccc(N3CCOCC3)o2)C1=O	VDR inhibitor 31.6µM, Sfp PPTase inh 3.16µM, rTrxR1 inhibitor 7.94µM | TbPYK inh inconclusive | TbPYK orthogonal 39.8µM
Cc1noc(-c2ccc(-c3noc(-c4cccc(Cl)c4)n3)cc2)n1	none (no result: Sfp PPTase inh, PLK1 PBD block)
N#Cc1cc2c(nc1SCC(=O)N1CCCCC1)CCCCC2	VDR inhibitor inconclusive, Sfp PPTase inh 56µM, PLK1 PBD block 27µM | TbPYK inh 13µM | TbPYK orthogonal 13µM
CCN1CCC2(CC1)N=C(c1ccc(F)cc1)C(=S)N2C(=O)c1ccc(C(C)(C)C)cc1	VDR inhibitor 79µM, Sfp PPTase inh inconclusive, PLK1 PBD block 9.5µM | TbPYK inh 13µM | TbPYK orthogonal 18µM
CCOC(=O)C1=C(CS(=O)(=O)c2c(C)cc(C)cc2C)NC(=O)NC1c1cccc(OC)c1 (stereo not drawn)	VDR inhibitor inconclusive (no result: Sfp PPTase inh, PLK1 PBD block)
Cc1ccc(NC(=O)c2sccc2C)nc1	none | TbPYK inh inconclusive | TbPYK orthogonal inactive
Cc1cc(=S)[nH]c2ccccc12	Sfp PPTase inh inconclusive, PLK1 PBD block inconclusive, rTrxR1 inhibitor inconclusive
CC(C)N1C(=O)S/C(=C\c2ccc(-c3ccc(Cl)c(C(=O)O)c3)o2)C1=O	VDR inhibitor inconclusive, PLK1 PBD block inconclusive
CC(=O)Nc1ccc(S(=O)(=O)NCC2CCC(C(=O)NCCCN(C)Cc3ccccc3)CC2)cc1 (stereo not drawn)	none
OCc1ccccc1-c1nc(NCc2ccccc2)nc2ccsc12	PLK1 PBD block inconclusive (no result: IDH1 R132H inh, VDR inhibitor, Sfp PPTase inh, TrxR1 substrate, rTrxR1 inhibitor) | TbPYK inh inconclusive | TbPYK orthogonal inconclusive
CCCCC1(C)OC(=O)C(=Cc2ccc(-c3ccc(Cl)c(C(=O)O)c3)o2)C(=O)O1 (stereo not drawn)	VDR inhibitor 22µM, Sfp PPTase inh 45µM, PLK1 PBD block 4.2µM, rTrxR1 inhibitor inconclusive | TbPYK inh 16µM | TbPYK orthogonal 32µM
